Data taken from the supplement of paper PMC11732987, “Enantioselective OTUD7B fragment discovery through chemoproteomics screening and high-throughput optimisation” (Communications Chemistry, 2025).

What was measured:
Assay in all cases: log2 ratio of Biotin-Ahx-Ub-VS probe labelling (fragment/DMSO); higher = less target engagement (more negative = stronger competition), active = hit call of the paper (q ≤ 0.05, log2 ratio ≤ -1)
Conditions in all cases: compound concentration: 200 uM; treatment time: 3 h
OTUD6B = molecular target: T1, OTUD6B (UniProt Q8N6M0)
T1 sequence (whole entry): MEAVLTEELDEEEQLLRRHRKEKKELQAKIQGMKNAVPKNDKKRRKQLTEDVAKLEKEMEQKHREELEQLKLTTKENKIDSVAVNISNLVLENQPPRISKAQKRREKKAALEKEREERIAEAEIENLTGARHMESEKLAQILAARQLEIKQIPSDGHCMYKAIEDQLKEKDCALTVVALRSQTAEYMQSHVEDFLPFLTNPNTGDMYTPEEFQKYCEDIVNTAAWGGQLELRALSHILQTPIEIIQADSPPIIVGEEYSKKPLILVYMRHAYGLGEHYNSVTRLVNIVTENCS
How it was run: (§1)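 Global-median-normalised Spectronaut label-free quantities were compared by unpaired t-test, and values are average log2 ratios of fragment over vehicle. Only proteins with ≥2 unique peptides were used. HEK293T lysate (495 µg per sample) was treated in triplicate with fragment at 200 µM or vehicle for 3 h and then with Biotin-Ahx-Ub-VS at 0.5 µM final for 1 h. Labelled DUBs were then NeutrAvidin-enriched, digested with LysC and trypsin, and run by diaPASEF LC-MS/MS.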

OTUD7B = molecular target: T2, OTUD7B (UniProt Q6GQQ9)
T2 sequence (whole entry): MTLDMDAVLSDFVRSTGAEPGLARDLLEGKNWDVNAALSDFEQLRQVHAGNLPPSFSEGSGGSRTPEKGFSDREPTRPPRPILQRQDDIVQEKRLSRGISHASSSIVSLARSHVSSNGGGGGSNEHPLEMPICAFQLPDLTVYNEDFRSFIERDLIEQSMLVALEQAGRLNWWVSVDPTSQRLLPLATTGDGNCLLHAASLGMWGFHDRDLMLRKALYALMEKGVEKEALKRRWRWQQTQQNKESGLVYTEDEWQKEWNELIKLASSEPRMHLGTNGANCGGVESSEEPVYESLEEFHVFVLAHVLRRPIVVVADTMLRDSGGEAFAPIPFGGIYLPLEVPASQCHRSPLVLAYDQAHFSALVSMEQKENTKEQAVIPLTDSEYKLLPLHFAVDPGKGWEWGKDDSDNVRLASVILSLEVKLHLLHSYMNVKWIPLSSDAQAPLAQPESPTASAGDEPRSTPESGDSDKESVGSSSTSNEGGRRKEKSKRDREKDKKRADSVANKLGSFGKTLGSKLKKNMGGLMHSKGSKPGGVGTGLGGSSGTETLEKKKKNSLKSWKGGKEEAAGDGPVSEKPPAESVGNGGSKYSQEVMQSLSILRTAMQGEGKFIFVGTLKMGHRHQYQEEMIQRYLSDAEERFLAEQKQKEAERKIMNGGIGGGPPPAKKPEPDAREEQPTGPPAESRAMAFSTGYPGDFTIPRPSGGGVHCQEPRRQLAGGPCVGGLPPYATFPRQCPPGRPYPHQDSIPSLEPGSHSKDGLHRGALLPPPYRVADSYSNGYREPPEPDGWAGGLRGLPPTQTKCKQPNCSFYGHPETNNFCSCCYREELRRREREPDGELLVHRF
How it was run: as §1

PRPF8 = PRPF8 (UniProt Q6P2Q9)
How it was run: as §1

PSMD7 = molecular target: T3, PSMD7 (UniProt P51665)
T3 sequence (whole entry): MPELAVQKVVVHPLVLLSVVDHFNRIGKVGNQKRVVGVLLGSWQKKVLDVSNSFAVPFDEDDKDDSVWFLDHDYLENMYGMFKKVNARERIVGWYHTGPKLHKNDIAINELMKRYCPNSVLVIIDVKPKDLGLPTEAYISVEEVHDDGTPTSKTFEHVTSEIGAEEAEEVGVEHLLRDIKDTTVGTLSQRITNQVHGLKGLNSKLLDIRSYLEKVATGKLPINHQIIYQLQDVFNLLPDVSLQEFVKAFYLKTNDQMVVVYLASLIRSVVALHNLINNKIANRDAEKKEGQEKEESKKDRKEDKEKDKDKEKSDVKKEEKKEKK
How it was run: as §1

UCHL1 = UCHL1 (UniProt P09936)
How it was run: as §1

UCHL3 = molecular target: T4, UCHL3 (UniProt P15374)
T4 sequence (whole entry): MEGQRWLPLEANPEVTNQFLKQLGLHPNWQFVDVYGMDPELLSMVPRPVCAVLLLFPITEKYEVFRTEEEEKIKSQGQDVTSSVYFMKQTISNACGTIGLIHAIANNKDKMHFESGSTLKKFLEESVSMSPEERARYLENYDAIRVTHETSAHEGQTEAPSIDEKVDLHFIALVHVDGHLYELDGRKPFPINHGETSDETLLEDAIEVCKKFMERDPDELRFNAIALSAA
How it was run: as §1

UCHL5 = molecular target: T5, UCHL5 (UniProt Q9Y5K5)
T5 sequence (whole entry): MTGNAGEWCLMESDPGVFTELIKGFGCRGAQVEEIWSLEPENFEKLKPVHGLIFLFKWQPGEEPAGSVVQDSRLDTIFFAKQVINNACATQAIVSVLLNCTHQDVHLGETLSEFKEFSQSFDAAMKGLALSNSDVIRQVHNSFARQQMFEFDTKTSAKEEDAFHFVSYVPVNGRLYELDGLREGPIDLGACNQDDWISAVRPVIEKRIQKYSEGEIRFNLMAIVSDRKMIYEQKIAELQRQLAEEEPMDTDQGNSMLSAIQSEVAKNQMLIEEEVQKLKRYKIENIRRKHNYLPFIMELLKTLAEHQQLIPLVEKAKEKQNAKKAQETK
How it was run: as §1

USP10 = USP10 (UniProt Q14694)
How it was run: as §1

USP15 = molecular target: T6, USP15 (UniProt Q9Y4E8)
T6 sequence (whole entry): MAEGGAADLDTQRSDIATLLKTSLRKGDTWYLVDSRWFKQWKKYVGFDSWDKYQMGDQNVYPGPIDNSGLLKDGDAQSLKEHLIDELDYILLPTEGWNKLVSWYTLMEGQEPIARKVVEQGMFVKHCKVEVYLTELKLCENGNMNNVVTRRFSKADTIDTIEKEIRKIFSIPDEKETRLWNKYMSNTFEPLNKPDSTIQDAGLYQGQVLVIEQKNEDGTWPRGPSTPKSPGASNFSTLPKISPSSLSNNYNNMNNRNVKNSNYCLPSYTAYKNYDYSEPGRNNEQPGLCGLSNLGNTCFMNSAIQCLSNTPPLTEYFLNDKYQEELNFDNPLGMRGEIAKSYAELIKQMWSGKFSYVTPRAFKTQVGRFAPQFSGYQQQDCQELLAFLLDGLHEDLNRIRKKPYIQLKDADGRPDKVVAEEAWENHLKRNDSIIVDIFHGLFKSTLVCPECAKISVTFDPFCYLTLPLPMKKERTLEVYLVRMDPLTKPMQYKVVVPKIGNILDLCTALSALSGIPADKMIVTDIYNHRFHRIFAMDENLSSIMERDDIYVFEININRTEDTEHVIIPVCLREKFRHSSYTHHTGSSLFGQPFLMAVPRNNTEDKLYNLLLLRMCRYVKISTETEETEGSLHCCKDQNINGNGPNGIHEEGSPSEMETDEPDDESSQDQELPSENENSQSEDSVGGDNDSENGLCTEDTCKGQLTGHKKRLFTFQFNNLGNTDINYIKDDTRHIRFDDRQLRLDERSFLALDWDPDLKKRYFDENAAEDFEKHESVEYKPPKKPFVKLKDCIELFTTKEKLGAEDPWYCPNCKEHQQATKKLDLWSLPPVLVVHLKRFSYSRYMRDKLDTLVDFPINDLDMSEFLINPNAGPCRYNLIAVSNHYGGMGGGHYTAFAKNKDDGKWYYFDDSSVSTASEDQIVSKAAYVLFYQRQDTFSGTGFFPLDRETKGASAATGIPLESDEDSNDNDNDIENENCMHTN
How it was run: as §1

USP16 = USP16 (UniProt Q9Y5T5)
How it was run: as §1

Measured: log2 ratio of Biotin-Ahx-Ub-VS probe labelling

Chain of USP16 (Q9Y5T5 whole entry, looked up): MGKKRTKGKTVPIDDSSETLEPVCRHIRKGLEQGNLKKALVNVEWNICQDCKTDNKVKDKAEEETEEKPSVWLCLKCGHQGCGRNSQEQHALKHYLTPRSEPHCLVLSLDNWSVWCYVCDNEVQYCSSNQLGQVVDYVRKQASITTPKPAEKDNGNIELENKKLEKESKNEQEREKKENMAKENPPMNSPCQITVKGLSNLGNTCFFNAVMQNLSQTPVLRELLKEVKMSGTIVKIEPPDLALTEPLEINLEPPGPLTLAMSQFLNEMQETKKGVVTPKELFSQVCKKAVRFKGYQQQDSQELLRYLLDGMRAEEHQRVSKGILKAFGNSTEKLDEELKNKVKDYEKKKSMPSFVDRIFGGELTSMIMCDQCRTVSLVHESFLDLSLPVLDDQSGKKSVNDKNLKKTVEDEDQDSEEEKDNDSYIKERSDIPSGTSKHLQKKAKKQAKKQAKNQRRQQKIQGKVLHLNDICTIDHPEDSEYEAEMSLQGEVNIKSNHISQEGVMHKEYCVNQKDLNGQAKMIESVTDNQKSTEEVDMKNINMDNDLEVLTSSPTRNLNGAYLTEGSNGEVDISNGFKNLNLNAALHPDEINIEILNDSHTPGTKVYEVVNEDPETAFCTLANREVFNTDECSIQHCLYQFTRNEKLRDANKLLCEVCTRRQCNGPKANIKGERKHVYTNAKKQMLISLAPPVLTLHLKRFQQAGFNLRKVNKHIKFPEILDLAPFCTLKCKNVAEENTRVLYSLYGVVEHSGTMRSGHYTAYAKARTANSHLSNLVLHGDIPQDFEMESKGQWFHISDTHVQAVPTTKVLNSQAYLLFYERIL
Chain of UCHL1 (P09936 whole entry, looked up): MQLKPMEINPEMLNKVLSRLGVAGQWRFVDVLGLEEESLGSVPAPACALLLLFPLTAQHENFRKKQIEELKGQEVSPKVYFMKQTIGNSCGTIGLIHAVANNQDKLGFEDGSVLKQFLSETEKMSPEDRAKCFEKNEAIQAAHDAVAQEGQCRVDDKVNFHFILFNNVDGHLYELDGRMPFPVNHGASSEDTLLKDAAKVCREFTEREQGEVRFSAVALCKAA
Chain of USP10 (Q14694 whole entry): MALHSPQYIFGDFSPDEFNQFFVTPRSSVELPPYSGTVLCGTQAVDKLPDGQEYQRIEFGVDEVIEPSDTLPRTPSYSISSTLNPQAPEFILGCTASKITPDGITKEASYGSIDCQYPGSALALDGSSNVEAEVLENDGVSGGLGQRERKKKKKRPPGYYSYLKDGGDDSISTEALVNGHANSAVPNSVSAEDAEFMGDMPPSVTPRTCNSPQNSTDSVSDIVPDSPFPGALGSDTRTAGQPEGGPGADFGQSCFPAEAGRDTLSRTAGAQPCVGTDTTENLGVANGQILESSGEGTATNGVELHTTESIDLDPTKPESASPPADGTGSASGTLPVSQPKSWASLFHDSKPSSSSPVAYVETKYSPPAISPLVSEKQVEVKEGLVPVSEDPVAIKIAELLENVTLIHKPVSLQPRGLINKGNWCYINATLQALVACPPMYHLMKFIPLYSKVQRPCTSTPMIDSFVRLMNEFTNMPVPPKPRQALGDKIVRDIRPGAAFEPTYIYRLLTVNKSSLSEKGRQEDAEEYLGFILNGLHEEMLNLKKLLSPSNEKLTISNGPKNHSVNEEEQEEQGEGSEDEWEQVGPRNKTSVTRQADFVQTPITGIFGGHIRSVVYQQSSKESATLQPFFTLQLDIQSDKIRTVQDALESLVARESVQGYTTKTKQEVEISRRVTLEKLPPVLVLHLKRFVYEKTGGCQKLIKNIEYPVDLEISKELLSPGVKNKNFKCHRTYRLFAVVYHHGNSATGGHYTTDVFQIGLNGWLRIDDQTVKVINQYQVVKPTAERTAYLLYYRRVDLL

O=C(CCl)Nc1cc(Cl)ccc1-n1cncn1
active: OTUD6B -1.04 | OTUD7B -2.08 | UCHL1 -1.89 | UCHL5 -1.18 | USP15 -1.26
inactive: PRPF8 -0.132 | PSMD7 -0.143 | UCHL3 -0.609 | USP10 -0.141 | USP16 0.0892
